PubChem BioAssay (NCI)
About 79,000 compounds went through this panel and 15% of them were active in at least one assay; those are over-represented in the sample as a whole. Rule as the data show it: active = growth inhibition above about 70%; inactive = the rest. Where a SMILES comes first, the peptide text is derived from it. [ ]: non-standard residue; d: D form. The star is where a group is joined. ξ: configuration not given here. Cbz = O=C(OCc1ccccc1)*; ξNva = CCCC(N)C(=O)O

What was measured:
[1] = NCI Yeast Anticancer Drug Screen. Data for the rad50 strain (AID 155);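 also: 0% = growth of vehicle-only cultures of the same strain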; conditions: S. cerevisiae rad50 strain growth inhibition; at 50.0 µM; active compounds read high
Outline: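 Growth of the mutant yeast was measured after compound exposure and referenced to vehicle-treated cultures.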

[2] = NCI Yeast Anticancer Drug Screen. Data for the mec2-1 strain (AID 157); conditions: S. cerevisiae mec2-1 strain, at 50.0 µM, active compounds read high
Outline: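 Cells of the genetically defined mec2-1 yeast strain are incubated with test compound. Inhibition of growth is calculated against vehicle-treated controls.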

[3] = NCI Yeast Anticancer Drug Screen. Data for the sgs1 mgt1 strain (AID 161);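 also: 0% = growth of cultures given vehicle only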; conditions: S. cerevisiae sgs1 mgt1 strain, at 50.0 µM, active compounds read high
Outline: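 Genetically altered yeast, compound exposure, growth inhibition relative to vehicle.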

[4] = NCI Yeast Anticancer Drug Screen. Data for the cln2 rad14 strain (AID 165);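 also: 0% = growth equal to vehicle treated cultures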; conditions: S. cerevisiae cln2 rad14 strain, at 50.0 µM, active compounds read high
Outline: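 The screen exposed genetically defined yeast (cln2 rad14) to test compounds and scored growth inhibition relative to vehicle-treated controls.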

[5] = NCI Yeast Anticancer Drug Screen. Data for the bub3 strain (AID 167); conditions: S. cerevisiae bub3 mutant strain, at 50.0 µM, active compounds read high
Outline: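 Whole-cell yeast assay. The mutant strain was incubated with compounds, and growth inhibition was determined by comparison with vehicle-treated cells.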

[6] = NCI Yeast Anticancer Drug Screen. Data for the mlh1 rad18 strain (AID 175); conditions: S. cerevisiae mlh1 rad18 strain growth inhibition; at 50.0 µM; active compounds read high
Outline: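 Compound-treated yeast growth, normalised to vehicle controls. Strain bears defined DNA repair mutations.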

Measured: growth inhibition

CCOC(=O)C(c1ccc(C)cc1)C(Cl)(Cl)Cl (stereo not drawn)
inactive: [1] 2.45% | [2] -9.55% | [3] 3.85% | [4] -1.05% | [5] -11.5% | [6] 26.4%

C=CCNC(=S)Nc1cccc(C(C)OC(=O)NC(C)(C)C)c1 (stereo not drawn)
inactive: [1] 1.2% | [2] 30.9% | [3] 36.2% | [4] -5.8% | [5] 33.8% | [6] 20.6%

CCO/C=N\c1c(C#N)c(CC#N)nn1C
inactive: [1] -3.55% | [2] -12% | [3] -8.65% | [4] -27.9% | [5] -1.75% | [6] -13.4%

CN(c1ccc(C(=O)c2ccc(N(C)S(C)(=O)=O)cc2)cc1)S(C)(=O)=O
inactive: [1] -22.6% | [2] -27.9% | [3] -8.05% | [4] -2.35% | [5] 4.5% | [6] -6.6%

O=C(/C=C/c1ccc(OCCCOc2ccc(/C=C/C(=O)c3ccccc3)cc2)cc1)c1ccccc1
inactive: [1] 14.3% | [2] -18.1% | [3] -4.25% | [4] -57% | [5] -37.9% | [6] -10.5%

NC(=O)CCBr
inactive: [1] -15.3% | [2] 20.2% | [3] -5.45% | [4] -20.4% | [5] 1.3% | [6] -29.1%

COC(=O)CCc1c(C)[nH]c(C(=O)OC(C)(C)C)c1C
inactive: [1] -9.45% | [2] 9.3% | [3] -10.9% | [4] 14.9% | [5] -4.05% | [6] -3.05%

CN1CCC(C(O)c2ccccc2)CC1 (stereo not drawn)
inactive: [1] 3.95% | [2] -3.8% | [3] -6.15% | [4] -24.4% | [5] 3.95% | [6] 5.5%

O=C(OCc1ccccc1)C1CCCN1C(=O)C(CSC(c1ccccc1)(c1ccccc1)c1ccccc1)NC(c1ccccc1)(c1ccccc1)c1ccccc1 (stereo not drawn)
inactive: [1] -5.5% | [2] -1.35% | [3] -0.8% | [4] -11.3% | [5] -7.55% | [6] 24.6%

CN(C)C12CCCCCC1S(=O)(=O)C2 (stereo not drawn)
inactive: [1] -0.05% | [2] -20.1% | [3] 0.85% | [4] -17.6% | [5] -22.4% | [6] 3.45%

O=C(O)C1CC(Cl)C(O)C(Cl)C1 (stereo not drawn)
inactive: [1] -6.9% | [2] 8.4% | [3] 8.95% | [4] -56.3% | [5] -6.65% | [6] 9%

Cc1cccc(C)c1OC(=O)Nc1ccccc1
inactive: [1] 3.75% | [2] -18.6% | [3] 4.3% | [4] -46.5% | [5] 9.7% | [6] -8.95%

Oc1cccc2ccc(Br)nc12
inactive: [1] -10.1% | [2] 15.2% | [3] 7.25% | [4] 4.9% | [5] 5.45% | [6] -3.25%

CCOC(=O)c1c(-c2ccccc2)csc1NC(=O)CN1CCCCC1
inactive: [1] 28.6% | [2] 8.8% | [3] 14.7% | [4] 6.55% | [5] 17.9% | [6] 24.7%

CC1(C)CN(CCO)C(C)(C)CN1
inactive: [1] 30.6% | [2] 16.3% | [3] 14.9% | [4] 15.8% | [5] -19.8% | [6] 2.5%

CCOC(=O)c1c2c(c(-c3ccccc3)n1C)C(=O)C(C)=C(C)C2=O
inactive: [1] -10.8% | [2] -2.4% | [3] -10.2% | [4] -28.9% | [5] 1.05% | [6] -6.65%

CCC(C)CCC(=O)C(C)C(=O)O (stereo not drawn)
inactive: [1] 5.7% | [2] 3.1% | [3] 3.45% | [4] -11.3% | [5] 4.45% | [6] 0.5%

CCCC(NC(=O)OCc1ccccc1)C(=O)NCC(=O)NCC(=O)OC (stereo not drawn) (Cbz-[ξNva]-Gly-Gly-OMe)
inactive: [1] -30.8% | [2] 0.15% | [3] 12.2% | [4] 30.9% | [5] 0.5% | [6] 11.3%

CC(=O)OCC1OC(n2ccc(NC(=O)Nc3ccn(C4OC(COC(C)=O)C(OC(C)=O)C4OC(C)=O)c(=O)n3)nc2=O)C(OC(C)=O)C1OC(C)=O (stereo not drawn)
inactive: [1] -2.25% | [2] -11.1% | [3] 8.25% | [4] -5.35% | [5] -2.25% | [6] 10.9%

CC(=O)OCC12CCC(C)=CC1O[C@H]1[C@@H](OC(C)=O)[C@H](OC(C)=O)[C@]2(C)[C@@]12CO2 (stereo partly drawn)
inactive: [1] 24.6% | [2] -17.4% | [3] -19.6% | [4] 42.4% | [5] -14.6% | [6] 30.9%

Clc1c2ncccc2cc2n[nH]nc12
inactive: [1] 14.9% | [2] 21.2% | [3] 24% | [4] 6.55% | [5] 5.8% | [6] 17.1%

Cn1cc(C2(C)CC(C)(C)c3c2n(C)c2ccccc32)c2ccccc21 (stereo not drawn)
inactive: [1] 0.3% | [2] -16.1% | [3] -12.2% | [4] 7.15% | [5] -17.9% | [6] 2.95%

COc1ccc(C(=O)N/N=C/c2ccccc2)cc1
inactive: [1] 8.3% | [2] -10.8% | [3] -7.7% | [4] 6.85% | [5] 2.6% | [6] -18.1%

ClCc1ccc(-c2ccccc2)cc1
inactive: [1] 48.8% | [2] 16.4% | [3] 19.7% | [4] 26.7% | [5] 8.7% | [6] 47%

Cc1cc2ccc(OC(=O)c3ccc(N=C(N)N)cc3)cc2oc1=O
inactive: [1] -8.95% | [2] 4.3% | [3] -29.6% | [4] -47.8% | [5] -24.6% | [6] 13.7%

CC(C)COC(=O)N1N=NC2C3CC(=O)C(O3)C21 (stereo not drawn)
inactive: [1] 9.8% | [2] -9.7% | [3] -14.2% | [4] 11.6% | [5] -7.75% | [6] -4.75%

CN(C)CCOc1cccc(OCCN(C)C)n1
inactive: [1] 10.7% | [2] -3.25% | [3] 3.2% | [4] 1.1% | [5] 9.35% | [6] 8.7%

Cc1[nH]c2ccccc2c(=O)c1-c1ccccc1
inactive: [1] -12.2% | [2] -14.2% | [3] -5.25% | [4] -38% | [5] 0.35% | [6] -35.8%

O=C1CCCCCCCS(=O)(=O)C1
inactive: [1] -8.55% | [2] -0.05% | [3] -4.75% | [4] -19.6% | [5] -4.95% | [6] -0.2%

Cc1cccc(Oc2ccc(C(F)(F)F)cc2[N+](=O)[O-])c1C
inactive: [1] -32.2% | [2] -2.15% | [3] 2.55% | [4] -45.4% | [5] 45.3% | [6] -15.2%

CCn1c2ccc(C(=O)CCCN(C)C)cc2c2cc(C(=O)CCCN(C)C)ccc21
inactive: [1] 5.15% | [2] -33.3% | [3] 8.5% | [4] 4.05% | [5] 14.2% | [6] -21.9%

O=[N+]([O-])c1cc(F)cc(I)c1
inactive: [1] -3.15% | [2] -38.6% | [3] 2.15% | [4] 15.8% | [5] 4.25% | [6] -5%

CCCCC(=O)NCCNC(=O)CCCC
inactive: [1] -0.5% | [2] 7% | [3] -1.8% | [4] -18.6% | [5] 14.2% | [6] 9.55%

Nn1nc2ccccc2n1
inactive: [1] -0.15% | [2] 0.2% | [3] -11.1% | [4] 1.6% | [5] 0.75% | [6] 1.45%

Nc1nc(-c2ccc3c(ccc4ccccc43)c2)cs1
inactive: [1] 7.6% | [2] 15.5% | [3] 18.2% | [4] -46.3% | [5] 47.7% | [6] 28.2%

COc1ccc(CC#N)cc1OC
inactive: [1] 6.5% | [2] -8.3% | [3] -5.6% | [4] -54.8% | [5] -31.4% | [6] -5.2%

COC(=O)N1c2ccccc2N(C(=O)OC)c2c1oc1ccccc1c2=O
inactive: [1] 38.2% | [2] 12.6% | [3] 33.6% | [4] 7.3% | [5] 26.5% | [6] 31.9%

O=C(O)c1cccc2c1-c1ccc(NC(=O)C(Cl)Cl)cc1C2=O
inactive: [1] 31% | [2] -1.65% | [3] -6.85% | [4] -5.7% | [5] 16.1% | [6] 12.1%
